Bioassay records deposited in PubChem by National Center for Advancing Translational Sciences (NCATS).
D1 agonist: human D1 receptor agonism; HEK293 T-REx D1 cells, calcium flux, agonist mode; 360,000 tested, 1% active; activation, % at 2 µM; P21728; also: 0% is about no effect
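Agonism was scored from calcium flux recorded over 180 s (1 read/s) after pintool compound addition, following a 10-cycle baseline. Cells were inducible force-coupled HEK293 TREx D1, plated overnight at 30 C and loaded with no-wash calcium dye.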
D1 PAM: human D1 dopamine receptor positive modulation | P21728 | HEK293 TREx D1 cells, calcium flux, dopamine EC20 potentiation | potentiation, % at 10 µM | 360,000 tested, 0.036% active; in the data active = potentiation above about 30%; also: 0% is about no effect
TRHR PAM: allosterically enhances the human TRH receptor; P34981; TRHR cells, fluo-8 calcium fluorescence, EC20 TRH enhancement; enhancement, % at 2 µM; 360,000 tested, 0.66% active; in the data active = enhancement above about 30%; also: 0% is about no effect
Target sequence (P34981 whole entry, looked up): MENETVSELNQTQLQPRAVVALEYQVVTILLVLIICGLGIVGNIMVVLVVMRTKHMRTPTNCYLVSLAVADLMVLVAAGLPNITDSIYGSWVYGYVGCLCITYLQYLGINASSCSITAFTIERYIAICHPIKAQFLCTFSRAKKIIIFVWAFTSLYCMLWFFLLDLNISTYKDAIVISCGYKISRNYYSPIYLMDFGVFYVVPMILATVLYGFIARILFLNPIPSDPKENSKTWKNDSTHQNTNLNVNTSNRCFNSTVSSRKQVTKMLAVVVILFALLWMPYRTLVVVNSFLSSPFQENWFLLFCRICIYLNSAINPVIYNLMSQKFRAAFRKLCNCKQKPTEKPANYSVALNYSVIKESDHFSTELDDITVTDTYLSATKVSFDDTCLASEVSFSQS
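Enhancer read-out: after compound pinning and an initial kinetic agonist-mode read, an EC20 of TRH (10 nM final) was injected and fluo-8 calcium signal (Ex 480/Em 530) followed at 1 s/cycle for 100 cycles in TRHR-expressing cells.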
D1 antag: blocks dopamine activation of the human D1 receptor; P21728; HEK293 TREx D1 cells, calcium flux, dopamine EC80; active compounds read low; activity change, negative = inhibition, % at 10 µM; 360,000 tested, 3.2% active; in the data active = activity change below about -30%; also: % is scaled to controls: 0 for no effect and ±100 for the full control effect
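Allosteric or orthosteric antagonism assessed as attenuation of the calcium response to EC80 dopamine, added 180 s after compound, in induced HEK293 Trex D1 cells loaded with no-wash calcium dye.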
TRHR ag: activates the human TRH receptor. activation, % at 2 µM. 360,000 tested, 0.18% active. P34981. TRHR cells, calcium flux fluo-8, FDSS agonist mode; also: 0% is about no effect
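Fluo-8-loaded TRHR cells; 10 s baseline, compound added, kinetic Ca2+ fluorescence read 1/s, agonist mode.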
An asterisk follows results filed as active; ! = not active in a repeat. An excerpt weighted towards active compounds, which were near 4.7% of everything screened. Rule as the data show it, unless noted: active = activation above about 30%; inactive = the rest.

For COC(=O)C(Cc1c[nH]c2ccccc12)NC(=O)COc1ccc(Cl)cc1Cl (stereo unspecified) the results were D1 agonist 4, D1 PAM 0, TRHR PAM -2, D1 antag -32* and TRHR ag -1.
For CCOc1ccc(N(CC(=O)Nc2ccc3c(c2)OCO3)S(=O)(=O)c2ccccc2)cc1 the results were D1 agonist 2, D1 PAM -2, TRHR PAM 13, D1 antag -46* and TRHR ag 0.
For COc1ccc(-c2nn3c(=O)cc(CN4CCN(C(=O)c5ccc(C(C)(C)C)cc5)CC4)nc3s2)cc1 the results were D1 agonist -1, D1 PAM -1, TRHR PAM -12, D1 antag -8 and TRHR ag 0.
Screening CSc1ccc(COC(=O)CCS(=O)(=O)c2ccc(C)cc2)cc1 returned D1 agonist 3, D1 PAM -7, TRHR PAM -1, D1 antag -3 and TRHR ag -1.
Screening Cc1ccc(C(=O)Nc2cccc(C(=O)O)c2)cc1S(=O)(=O)N1CCCC1 returned D1 agonist -3, D1 PAM 3, TRHR PAM 4, D1 antag -40* and TRHR ag 1.
`Cn1nnnc1Sc1ncnc2scc(-c3cccc([N+](=O)[O-])c3)c12` gave D1 agonist 4, D1 PAM 1, TRHR PAM -12, D1 antag 1 and TRHR ag -2.
`CC1CCCCC1NC(=O)C1CCC(CNS(=O)(=O)c2cccc3cccnc23)CC1` (stereo unspecified) gave D1 agonist 1, D1 PAM 17, TRHR PAM -6, D1 antag -37* and TRHR ag 1.
CCN1CCOC(=O)C1CC(=O)Nc1ccc(C(C)=O)cc1 (stereo unspecified) was read as D1 agonist 1, D1 PAM 2, TRHR PAM 1, D1 antag -4 and TRHR ag -4.
`COc1cc(Cn2ncc3c4sc(C)cc4n(C)c3c2=O)cc(OC)c1` gave D1 agonist 13, D1 PAM -3, TRHR PAM 4, D1 antag 0 and TRHR ag 0.
For COc1ccc(CC(=O)OCC(=O)c2ccc(OC)c(OC)c2)cc1 the results were D1 agonist 3, D1 PAM -5, TRHR PAM 2, D1 antag -31* and TRHR ag 0.
CC(C)(C)OC(=O)N1CCC(c2c(C(=O)NCCN3CCC(Cc4ccccc4)CC3)cnn2-c2ccccc2)CC1 was read as D1 agonist 56*, D1 PAM -3, TRHR PAM 3, D1 antag -7 and TRHR ag 3.
Screening Cc1cc(C)cc(N(C(=O)c2csnn2)C(C(=O)NC2CCCC2)c2cccnc2)c1 (stereo unspecified) returned D1 agonist 1, D1 PAM 2, TRHR PAM -2, D1 antag -4 and TRHR ag 0.
`COc1ccc(S(=O)(=O)N2CCN(CCOc3ccccc3Cl)CC2)cc1OC` gave D1 agonist 6, D1 PAM -14, TRHR PAM 1, D1 antag -51* and TRHR ag 0.
For COc1ccc(N2CCN(C3CCN(S(=O)(=O)c4ccc(F)cc4)CC3)CC2)cc1 the results were D1 agonist 3, D1 PAM -1, TRHR PAM -2, D1 antag -3 and TRHR ag 0.
Screening COc1ccc(/C=N/NC(=O)c2cccc(Br)c2)cc1CN1CCOCC1 returned D1 agonist 0, D1 PAM -8, TRHR PAM 6, D1 antag 1 and TRHR ag 0.
For CC(=O)c1ccc(NC(=O)c2nn(C)c3c2COc2ccccc2-3)cc1 the results were D1 agonist 3, D1 PAM -1, TRHR PAM -4, D1 antag 5 and TRHR ag 0.
For COc1ccc(OCCCC(=O)N2CCCc3ccccc32)cc1 the results were D1 agonist 4, D1 PAM -8, TRHR PAM -4, D1 antag -34* and TRHR ag -1.
For CC(C)(CCl)C(=O)Nc1ccc(OC(F)(F)F)cc1 the results were D1 agonist 9, D1 PAM -5, TRHR PAM -5, D1 antag -11 and TRHR ag 0.
S=C(NCCc1ccccc1)Nc1ccc(Cl)cc1Cl was read as D1 agonist 13, D1 PAM -5, TRHR PAM -7, D1 antag -33* and TRHR ag -1.
Cc1ccc(OCC(=O)O/N=C(\N)c2ccncc2)c(C)c1 was read as D1 agonist 7, TRHR PAM 9, D1 antag -31* and TRHR ag -1.
`CCOC(=O)c1c(C)oc2nc(C)nc(NCc3ccccc3OC)c12` gave D1 agonist 2, D1 PAM -5, TRHR PAM -12, D1 antag -37* and TRHR ag 0.
Screening O=c1oc2ccccc2c(Nc2ccc(Cl)cc2)c1[N+](=O)[O-] returned D1 agonist 33*, D1 PAM -11, TRHR PAM 10, D1 antag -4 and TRHR ag 0.
Screening CCN1C(=O)C(Cc2nc3ccccc3c(=O)n2-c2cccc(C)c2)c2ccccc21 (stereo unspecified) returned D1 agonist 4, D1 PAM -1, TRHR PAM -3, D1 antag 17 and TRHR ag 0.
Screening COc1cccc(NC(=O)Nc2ccc3snnc3c2)c1 returned D1 agonist 37*, D1 PAM -3, TRHR PAM -3, D1 antag -19 and TRHR ag 1.
For Cc1ccc(-c2ccc(SCC(=O)NCC3CCCO3)nn2)cc1 (stereo unspecified) the results were D1 agonist 3, D1 PAM -2, TRHR PAM 0, D1 antag -34* and TRHR ag -1.
CC(CNC(=O)CCc1cn(Cc2ccccc2Cl)c2ccccc12)c1ccccc1 (stereo unspecified) was read as D1 agonist 3, D1 PAM 1, TRHR PAM 3, D1 antag 0 and TRHR ag 1.
COc1ccc(OC)c(CCNC(=O)c2c(C)oc3ncn(C)c(=O)c23)c1 was read as D1 agonist 1, D1 PAM -7, TRHR PAM -5, D1 antag -31* and TRHR ag 2.
